In the library only some 12% were active in any assay of this set; here they are far more common.
Cycloheximide cs – counter-screen hit for Shiga toxin inhibitors, cycloheximide. max response, %. 300,000 compounds, 12% hits. cell reporter, cycloheximide protein synthesis inhibition counterscreen; in the data active = max response mostly above about 13%, no sharp cut-off; inactive = mostly below about 14%; also: read at 38.3 µM for the half of the compounds with a filed dose
Shiga inhibitor – inhibitors of Shiga toxin in Vero cells | Vero cells, Shiga toxin protein synthesis inhibition reporter | inhibition, % at 38.7 µM | 290,000 compounds, 9.2% hits; in the data active = inhibition mostly above about 28%, no sharp cut-off; inactive = mostly below about 43%
Sm TGR block – inhibitors of Schistosoma mansoni thioredoxin glutathione reductase | purified TGR, DTNB reduction, TNB absorbance 405 nm | Potency, µM (series often up to 114 µM), hits mostly inhibitors | 360,000 compounds, 3% hits | AID 485364; active = well fitted inhibition curve with a large enough effect; inconclusive = small, poorly fitted or top-dose-only effect; inactive = no such curve, though single readings can be large or run the other way; also: nearly all actives have a fitted effect of over 60% in size
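First, TGR (20 nM dispensed) and NADPH were mixed with compound. Second, a 15 min room-temperature incubation followed. Third, further NADPH and then DTNB were added to start the reaction. Finally, TNB absorbance was monitored kinetically.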
FMDV inh – foot and mouth disease virus antiviral activity; FMDV antiviral cell-based qHTS; Potency, µM (titrated, usually from 57.9 µM), actives largely listed as inhibitors; 410,000 compounds, 1.2% hits; AID 1159524; calls by dose curve; tested in HEK293T cells; also: read-out not given here; nearly all actives have a fitted effect of over 45% in size
Hits are given with their value.

For Cc1ccc(NCCC(=O)c2cccs2)cc1C the results were Cycloheximide cs 49, Shiga inhibitor 58, Sm TGR block inactive and FMDV inh inactive.
O=C(Nc1cnccn1)c1ccc(Cl)cc1 was read as Cycloheximide cs inactive, Shiga inhibitor 58.3, Sm TGR block inactive and FMDV inh inactive.
`COc1cc(/C=C2\C(=O)N(c3ccc(NC(C)=O)cc3)N=C2c2ccccc2)ccc1O` gave Cycloheximide cs inactive, Shiga inhibitor inactive, Sm TGR block inactive and FMDV inh inconclusive.
For Cc1ccsc1/C=N/NC(=O)c1ccc2c(c1)OCCO2 the results were Cycloheximide cs 22.8, Shiga inhibitor inactive, Sm TGR block inactive and FMDV inh inactive.
Cc1cccc(C(=O)NCC(=O)N2CCOCC2)c1 was read as Cycloheximide cs 22.7, Shiga inhibitor inactive, Sm TGR block inactive and FMDV inh inactive.
Screening CCc1nonc1NC(=O)c1oc2ccc(F)cc2c1C returned Cycloheximide cs 18, Shiga inhibitor inactive, Sm TGR block inactive and FMDV inh inactive.
For CCOc1ccccc1NC1=C(Cl)C(=O)N(c2ccc(OC)cc2)C1=O the results were Cycloheximide cs inactive, Shiga inhibitor inactive, Sm TGR block inactive and FMDV inh inactive.
For O=C(/C=C/c1c(F)cccc1Cl)c1ccc(F)cc1 the results were Cycloheximide cs 35, Shiga inhibitor 132, Sm TGR block inconclusive and FMDV inh inactive.
Screening O=C(O)c1ccc(NC2=C/C(=N/S(=O)(=O)c3ccccc3)c3ccccc3C2=O)cc1 returned Cycloheximide cs inactive, Shiga inhibitor inactive, Sm TGR block 20µM and FMDV inh 11µM.
`Cc1cc(Br)cc2c1NC(=O)C2(c1c(C)n(C)n(-c2ccccc2)c1=O)c1c(C)n(C)n(-c2ccccc2)c1=O` gave Cycloheximide cs inactive, Shiga inhibitor inactive, Sm TGR block 44.7µM and FMDV inh inactive.
For CCOC(=O)c1c(C)[nH]c(C)c1S(=O)(=O)N1CCC(C(=O)Nc2cc(Cl)ccc2OC)CC1 the results were Sm TGR block inactive and FMDV inh inactive.
For Cc1cc(C)c2c(c1)C(=O)/C(=C/c1ccc(C(=O)O)cc1)CC2 the results were Cycloheximide cs inactive, Shiga inhibitor inactive, Sm TGR block inactive and FMDV inh inactive.
For O=C(CSCc1c(F)cccc1Cl)NCCc1ccccc1 the results were Cycloheximide cs 21, Shiga inhibitor 46, Sm TGR block inactive and FMDV inh inactive.
Screening N#C/C(=C(\O)c1ccco1)c1ccccn1 returned Cycloheximide cs 31, Shiga inhibitor 70, Sm TGR block inactive and FMDV inh inactive.
`CS(=O)(=O)Nc1cccc(C2=NN(S(=O)(=O)c3ccc(F)cc3)C(c3cccs3)C2)c1` (configuration not stated) gave Cycloheximide cs inactive, Shiga inhibitor inactive, Sm TGR block inactive and FMDV inh inactive.
For CCCOc1ccc(/C(O)=C2/C(=O)C(=O)N(CCCn3ccnc3)C2c2cccnc2)cc1 (configuration not stated) the results were Cycloheximide cs inactive, Shiga inhibitor inactive, Sm TGR block inconclusive and FMDV inh inactive.
`Oc1cc(-c2nc3ccccc3s2)cc2c1OCCN(Cc1cccn1-c1ccc(Cl)cn1)C2` gave FMDV inh inactive.
For CC(C)CN1C(=O)c2ccc(C(=O)Nc3ccc(OCC(=O)O)cc3)cc2C1=O the results were Cycloheximide cs inactive, Shiga inhibitor inactive, Sm TGR block inactive and FMDV inh inactive.
COc1ccc(Cl)cc1C(=O)O/N=C(\N)c1ccncc1 was read as Cycloheximide cs inactive, Shiga inhibitor 57, Sm TGR block inactive and FMDV inh inactive.
COc1ccc(CCC(=O)NCc2nc3cccnc3n2Cc2ccc(F)cc2)cc1 was read as Sm TGR block inactive and FMDV inh inactive.
CCc1ccc(S(=O)(=O)c2nnn3c2nc(N(CC)Cc2ccccc2)c2cc(Cl)ccc23)cc1 was read as Sm TGR block inactive and FMDV inh inactive.
For COC(=O)C1=C(C)N(c2cccc(Cl)c2)C(=O)C1 the results were Cycloheximide cs inactive, Shiga inhibitor inactive, Sm TGR block inactive and FMDV inh inactive.
`CC/C(=N\NC(=O)c1ccc(N(C)C)cc1)c1ccccc1` gave Cycloheximide cs inactive, Shiga inhibitor 32.8, Sm TGR block inactive and FMDV inh inactive.
Screening CC(C)(C)C(=O)NCCCc1nc2ccccc2n1CCCOc1ccc(Cl)cc1 returned Cycloheximide cs inactive, Shiga inhibitor inactive, Sm TGR block inactive and FMDV inh 20µM.
For O=C(CSc1ncn(-c2ccccc2)n1)NCc1ccccc1 the results were Cycloheximide cs inactive, Shiga inhibitor inactive, Sm TGR block inactive and FMDV inh inactive.
Screening Cc1cc(C)nc(SCc2ccc(C(=O)O)o2)n1 returned Cycloheximide cs inactive, Shiga inhibitor inactive, Sm TGR block inactive and FMDV inh inactive.
Screening Fc1cccc(-n2ncc3c2ncn2nc(COc4ccc(Cl)cc4)nc32)c1 returned Sm TGR block inactive and FMDV inh inactive.
O=C(COc1cccc2c1CCN(Cc1ccccc1F)C2=O)N1CCCCC1 was read as Cycloheximide cs inactive, Shiga inhibitor inactive, Sm TGR block 89µM and FMDV inh inactive.
`c1ccc(COc2ccc(CNCc3cccnc3)cc2)cc1` gave Cycloheximide cs 29.7, Shiga inhibitor inactive, Sm TGR block inactive and FMDV inh inactive.

From PubChem BioAssay
